The results in this text go back to PubChem BioAssay AID463173 (ICCB-Longwood Screening Facility, Harvard Medical School, 2010).

Each structure is given as a SMILES string. Among all 52,000 compounds or so, about 4,300 (8.3%) were called active. The entries come from a sample that favours actives as a whole. Values without a mark were called inactive. Rule as the data show it: active = survival mostly below about 52% (no sharp cut-off); inactive = mostly above about 56%.

The subject of this experiment is DeltatarO mutant. In words: S. aureus survival, RN4220 and DeltatarO strains – OD600, teichoic acid synthesis inhibitors, primary screen (AID 463173). The note with it: S. aureus RN4220 wild type/DeltatarO growth, OD600, 18 h, active compounds read low, screened at 18.75 µg/mL (by protocol).
Take `CCc1ccc(-c2cc(C)no2)cc1S(=O)(=O)Nc1ccc(Cl)cc1`: the survival was 68%. For `CC1CCC(Nc2ncnc3onc(-c4ccc(F)cc4)c23)CC1` (stereo unspecified) the value was 82%; for `Cc1nc2sccn2c(=O)c1S(=O)(=O)Nc1cc(C(F)(F)F)ccc1Cl`, 69% (active).

With `Cc1ccc(NC(=O)/C(C#N)=C\c2ccc(Cl)cc2Cl)cc1C`, the survival was 29% (active). Then `COc1ccc(NC2=C(c3ccccc3)C(=O)c3ccccc32)cc1Cl`, with 116%; and `CCOC(=O)c1ccc(-n2c(CCC(=O)O)ccc2-c2ccc(Br)cc2)cc1`, with 19% (active); and `Cc1nc2sc(C)c(C)n2c(=O)c1S(=O)(=O)N1CCN(c2ccccc2F)CC1`, with 68%.

Consider `CCOc1ccccc1NC(=O)C(CC)Sc1nc2ccncc2[nH]1` (stereo unspecified), for which the survival was 122%. Then `Cc1cc(Nc2ccccc2F)n2nc(Cc3ccc(Cl)cc3)nc2n1`, with 44% (active); and `COc1cc(Cl)c(NS(=O)(=O)c2ccc3[nH]c(=O)ccc3c2)c(OC)c1`, with 102%. For `COC(=O)c1cc(S(=O)(=O)N2CCN(c3ccc(OC)cc3)CC2)c[nH]1` the value was 73%. As for `CCc1ccccc1Nc1cc(C(=O)NCc2ccc(C)cc2)c2ccccc2n1`, the survival was 69%. `Cc1ccccc1CNCc1c(C(=O)O)c(C)n(Cc2ccc(F)cc2Cl)c1C`: the survival was 59%.

On to `Cc1ccc2cccc(NC(=O)c3ccc(-c4cc(Cl)ccc4Cl)o3)c2n1`, for which the survival was 71%. Then `COc1ccc(NC(=O)c2nc(S(=O)(=O)Cc3ccc(C)cc3)ncc2Cl)cc1`, with 32% (active). Then `CC1CCCCN1CC(=O)N1CCCc2c1c(=O)oc1ccc(OCc3ccccc3)cc21` (stereo unspecified), with 77%; and `Cc1cccn2c(=O)cc(CSc3nnc(NC(=O)COc4ccccc4)s3)nc12`, with 84%. Then `Cc1ccc(S(=O)(=O)c2nnn3c2nc(NC2CCCCC2)c2sccc23)cc1`, with 109%; and `COc1ccc(C(C(=O)Nc2ccc(C(C)C)cc2)N(C)C(=O)Cc2cccs2)cc1` (stereo unspecified), with 127%. Consider `Cc1cccc(C)c1NC(=O)CN(Cc1ccc(Br)cc1)S(=O)(=O)c1ccccc1`, for which the survival is 60%. `Cc1ccc(S(=O)(=O)c2nc(-c3ccccc3)oc2N2CCN(c3ccccc3)CC2)cc1`: the survival was 85%.

For the compound `CCc1ccc(CNC(=O)c2cc3c(s2)-c2ccccc2OC3)cc1`, the survival is 61%. As for `O=C(Nc1ccc(Cl)c(-c2nc3ccccc3o2)c1)c1cccc2c(Cl)cccc12`, the survival is 84%. Regarding `CCC(=O)N1CCc2cc(Br)cc(S(=O)(=O)NCc3ccccc3)c21`, the survival was 66%.

`CC(=O)c1c(C)oc2ccc(NS(=O)(=O)c3ccc(C(C)C)cc3)cc12`: the survival was 78%. Turning to `CCOC(=O)c1cccc(NC(=O)CCn2c(-c3ccc(F)cc3)cc(C(=O)OCC)c2C)c1`, the survival is 76%. Then `COc1cccc(CNC(=O)c2ccc3c(c2)nc2n3CCC(C)C2)c1` (stereo unspecified), with 72%; and `COc1ccccc1CNC(=O)CCc1c(C)c2ccc(OC)c(C)c2oc1=O`, with 74%. As to `CCc1cccc(CC)c1NC(=O)Cc1csc(C)n1`, the survival was 42% (active). For `Cc1nc2c(-c3ccccc3)c(C)[nH]n2c(=O)c1Cc1ccc(C(C)C)cc1` the value was 11% (active); for `COC(=O)C(NC(=O)CCc1c(C)nc2c(-c3ccccc3)c(C)nn2c1C)C(C)C` (stereo unspecified), 109%. As for `Cc1cccc(C)c1OCc1cc(=O)n2c3c(sc2n1)CCCC3`, the survival was -17% (active). As to `CCc1ccc(Oc2c(C(F)(F)F)oc3c(CN4CCCC(C)C4)c(O)ccc3c2=O)cc1` (stereo unspecified), the survival is 77%. Consider `CCCSCCCNC(=O)CN1C(=O)COc2ccc(S(=O)(=O)N3CCCCCC3)cc21`, for which the survival is 62% (active). For `Cc1ccc(C)c(-c2ccc(=O)n(Cc3c(F)cccc3Cl)n2)c1` the value was 81%; for `Cc1cccc(-n2nnc(-c3nc(-c4cccs4)no3)c2N)c1C`, 60%.

On to `COc1ccc(NC(=O)Cn2c(SCc3cc(C)ccc3C)nc3ccncc32)c(OC)c1OC`, for which the survival is 61%. Consider `CCC(Cn1nnc2ccccc2c1=O)NC(=O)Nc1ccc(C)c(C)c1` (stereo unspecified), for which the survival was 45%.

With `CC(C)c1ccc(OCC(=O)Nc2c(Cl)ccc3nsnc23)cc1`, the survival is 41% (active). Then `CCCNC(=O)CN1C(=O)COc2ccc(S(=O)(=O)N3CCC(C)CC3)cc21`, with 121%; and `COC(=O)c1ccccc1NC(=O)CSc1cc(-c2ccccc2)nc(C)n1`, with 71%; and `CCc1ccc(CNC(=O)c2c3c(nc4ccccc24)C(=O)N(C2CCCCC2)C3)cc1`, with 37% (active). For `CCOc1ccc2nc(N3CCCC(C(=O)Nc4ccc(OC)cc4)C3)sc2c1` (stereo unspecified) the value was 60%; for `O=C(NCc1ccco1)C(c1ccccc1)N(CCc1ccccc1)C(=O)Cn1nnc2ccccc21` (stereo unspecified), 99%; for `CCc1ccc(NC(=O)c2cc(S(=O)(=O)N3CCCCCC3)ccc2F)cc1`, 99%. For `Cc1ccc(S(=O)(=O)c2nc(-c3ccccc3)oc2SCC(=O)NC2CCCCC2)cc1` the value was 166%.

For `CN1C(=O)C(Cc2ccccc2)NC1=S` (stereo unspecified), the survival is 77%. For `Cc1ccc(C)c(NC(=O)CCc2c(C)nn(-c3ccc(N4CCCC4)nn3)c2C)c1` the value was 67%; for `COc1ccc(OC)c(CNC(=O)Cn2ncc3c([nH]c4ccc(C)cc43)c2=O)c1`, 92%; for `Cc1nc2cccnc2n1-c1cccc(C(=O)NCCN(C)C)c1`, 74%. As to `CN(C)c1ccc(CNC(=O)C2CCN(S(=O)(=O)c3ccc4c(ccn4C)c3)CC2)cc1`, the survival is 95%. Consider `O=S1(=O)CCC(NCc2ccccc2)C1` (stereo unspecified), for which the survival is 89%. On to `COc1ccc(CCNC(=O)c2ccc(Cn3c(=O)c4ccccc4n(Cc4cccc(F)c4)c3=O)cc2)cc1OC`, for which the survival was 78%.

With `COc1ccc(OC)c(NC(=O)CSc2cn(CC(=O)N3CCCCCC3)c3ccccc23)c1`, the survival is 85%. Then `CCOC(=O)c1c(C)[nH]c(C)c1S(=O)(=O)NCC(=O)Nc1cc(C)ccc1OC`, with 60%; and `COc1ccc(NC(=O)CCn2c(=O)c3cccn3c3cccnc32)cc1Cl`, with 85%. For `Cc1ccc(Cl)cc1NC(=O)C(C)n1nnc2sc3c(c2c1=O)CCCC3` (stereo unspecified) the value was 69%; for `CCCCn1cc(S(=O)(=O)c2ccccc2)c(=O)c2cc(F)c(N3CCC(C)CC3)cc21`, 68%; for `COC(=O)c1ccccc1NC(=O)CCCn1c(C)c2cnn(-c3ccccc3)c(=O)c2c1C`, 90%. For `CC(=O)Nc1ccccc1N1CCCCC1` the value was 100%; for `CCOc1ccc(N(Cc2ccccc2)C(=O)c2nc(SCC)ncc2Cl)cc1`, 106%. Turning to `Cc1ccc(-n2ncc(C(=O)NCc3ccccc3)c2C2CCN(C(=O)OC(C)(C)C)CC2)cc1`, the survival is 94%.

`CN(C)CCN(Cc1ccco1)C(=O)c1cc2c(s1)-c1ccccc1OC2`: the survival is 69%.

Take `Cc1ccsc1CCN1C(=O)N(c2ccccc2)C(=O)C1CC(=O)Nc1ccc(F)cc1` (stereo unspecified): the survival was 114%. In the case of `Cc1ccc2oc(-c3ccc(Cl)cc3)c(O)c(=O)c2c1`, the survival is 72%. Then `CC(=O)c1ccc(NC(=O)C2=CC(c3ccc4c(c3)OCO4)=NS(=O)(=O)N2C)cc1`, with 103%. For `COc1ccc(-n2nc(C(=O)N3CCN(c4cccc(C)c4)C(C)C3)c3c4ccccc4n(C)c3c2=O)cc1` (stereo unspecified) the value was 76%; for `CCN(CC)CCNC(=O)CCn1c(=O)c2cccn2c2cccnc21`, 87%. Then `Cc1cn2c(=O)cc(COc3ccc(NC(=O)c4cccc(F)c4)cc3)nc2s1`, with 125%; and `Cn1c(=O)c2c(-c3ccccc3)n3c4ccccc4nc(-c4ccccc4)c3c2n(C)c1=O`, with 82%; and `CCc1ccc(-n2c(CCC(=O)O)ccc2-c2ccc(F)cc2)cc1`, with 29% (active). On to `COc1ccc(NC(=O)CN2C(=O)CCn3nc(-c4cccn4C)cc32)cc1Cl`, for which the survival is 83%. In the case of `CCC(Oc1ccccc1F)C(=O)Nc1c(C(=O)c2ccccc2)oc2ccccc12` (stereo unspecified), the survival was 53%. Then `Cc1ccc(NC(=O)c2cc3c(=O)[nH]c4ccccc4c3n2C)cc1F`, with 83%; and `CSc1ncc(C(=O)NCc2ccc(F)cc2)c(-c2ccccc2)n1`, with 95%. For `CCN1CCCC1CNC(=O)Nc1c[nH]c2ccc(C)cc2c1=O` (stereo unspecified) the value was 102%. For `CCC(CC)C(=O)Nc1nnc(SCc2cc(=O)c3ccccc3[nH]2)s1` the value was 115%.

For `O=C(O)c1cc(N2C(=O)C3CC=CCC3C2=O)ccc1NCc1cccnc1` (stereo unspecified), the survival is 90%. For `CCN1CCN(c2ncc3c(n2)CCN(Cc2ccccc2C)C3)CC1`, the survival was -1% (active). On to `Fc1ccc(F)c(Nc2c3c(nc4ccc(Cl)cc24)CCC3)c1`, for which the survival is -18% (active). `N#Cc1ccccc1NC(=O)C(=O)NCCc1csc(-c2ccc(C(F)(F)F)cc2)n1`: the survival is 85%.

Regarding `Cc1ccc(C)c(Nc2nc3nonc3nc2Nc2cccc(C)c2C)c1`, the survival is 2% (active). For `Cc1nc2sc(C(N)=O)c(N)c2c(-c2ccc(Br)cc2)c1C(=O)Nc1ccc(Cl)cc1` the value was 10% (active). For `Cc1ccc(S(=O)(=O)C(CNS(=O)(=O)c2cc(F)ccc2F)c2cccs2)cc1` (stereo unspecified) the value was 64%; for `Cc1cc(C)c2c(=O)cc(C(=O)Nc3c(C)n(C)n(-c4ccccc4)c3=O)oc2c1`, 65%. Take `Fc1ccc(Br)cc1C1C=C(c2ccc(Br)cc2)Nc2nnnn21` (stereo unspecified): the survival is 91%.

Take `C=Cc1ccc(Cn2c(C)c(CNCCc3ccccc3C)c(C(=O)O)c2C)cc1`: the survival is 53%. Then `CCc1ccccc1NC(=O)NC(CC)Cn1nnc2ccccc2c1=O` (stereo unspecified), with 61%; and `CCOc1ccccc1NC(=O)c1ccc(F)c(S(=O)(=O)N2CCN(c3ccc(F)cc3)CC2)c1`, with 76%; and `Cc1cc(Cl)ccc1NC(=O)CS(=O)(=O)c1cccc2nsnc12`, with 125%. For `COC(=O)c1cc2sccc2n1Cc1ccccc1` the value was 35% (active).
